The test system of the first assay is P. falciparum NF54-pfs16-GFP early (I-III) stage gametocytes. Description: relative % inhibition of viable gametocyte number; higher = more gametocytocidal. Particulars: 0.5 µM; stage: early (I-III) gametocyte; incubation 72 h. The procedure, abridged:
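Early-stage (I/IIa, day 2) or late-stage (day 8) NF54 pfs16-GFP gametocytes were isolated by magnet and plated in 384-well poly-D-lysine imaging plates at 10% parasitaemia and 0.1% haematocrit, with compound in duplicate at 5 or 0.5 µM. After 72 h at 37°C under 5% CO2 and 5% O2, MitoTracker Red was added overnight. Confocal imaging scored elongated GFP objects whose MitoTracker signal passed a cut-off as viable gametocytes. Relative inhibition was normalised against vehicle and positive-control wells on the same plate.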
Take `CCOc1cc(Cl)c(C(C)NC(=O)c2cccc(OC)c2)cc1OCC` (stereo not drawn): the relative % inhibition came to 24.8%.

With `COc1ccc(-c2cn3c(C(=O)Nc4ccccc4Cl)c(-c4ccccc4)c4c3n2CCCC4)cc1`, the relative % inhibition stood at 10.5%.

In the case of `CCOC(=O)c1cnc2ccc(CC)cc2c1O`, the relative % inhibition is -8.43%.

Take `Cc1ccc(Cn2c(N3CCC(C(=O)NCc4cccs4)CC3)nc3ccccc32)cc1`: the relative % inhibition stood at 10.4%.

Consider `Cc1cc(Nc2ccc(OCc3ccccc3)cc2)nc2cc(O)ccc12`, for which the relative % inhibition was found to be 12.6%.

Turning to `FC(F)(F)c1cccc(Nc2nc3ccccc3nc2Nc2cccc(C(F)(F)F)c2)c1`, the relative % inhibition was determined as 96.8%.

With `CC(C)c1ccc(CNCC(O)c2ccccc2)cc1` (stereo not drawn), the relative % inhibition came to 5.28%.

On to `COC(=O)c1ccc(C2C3=C(O)CC(c4ccc(F)cc4)CC3=Nc3ccccc3N2C(=O)c2ccccc2)cc1` (stereo not drawn), for which the relative % inhibition was 26.9%.

`CCn1nc(-c2ccc(C(=O)OC)cc2)nc2c(=O)n(C)c(=O)nc1-2`: the relative % inhibition stood at 18.4%.

On to `CCCCC(O)(c1ccc(Cl)cc1)C(CN1CCOCC1)c1ccc(Cl)cc1` (stereo not drawn), for which the relative % inhibition was 10.8%.

For `COC(=O)c1ccc(Cl)c2c1C1C=CCC1C(c1cccc3ccccc13)N2` (stereo not drawn), the relative % inhibition was -9.28%.

On to `COc1cccc(NC(=O)[C@H](C(C)C)n2c(=O)[nH]c3ccccc3c2=O)c1`, for which the relative % inhibition came out at 70.7%.

As for `CCc1ccc(Nc2cc(C)c3ccc(O)cc3n2)cc1`, the relative % inhibition stood at 1.9%.

Take `O=C(Nc1ccc(F)c(Cl)c1)Nc1ccc(Cl)c(Cl)c1`: the relative % inhibition stood at 6.15%.

As to `O=C(Nc1cccc(C2=NCCN2)c1)Nc1cccc(C2=NCCN2)c1`, the relative % inhibition came out at 9.97%.

On to `O=C(Nc1ccccc1O)c1ccc(Oc2cccc(C(=O)Nc3ccccc3O)c2)cc1`, for which the relative % inhibition was found to be 20.5%.

As to `O=C1CC(O)(C(F)(F)C(F)(F)F)Oc2ccccc21` (stereo not drawn), the relative % inhibition was 0.889%.

For `Cc1ccc2nc(C)cc(Nc3cccc(C(F)(F)F)c3)c2c1`, the relative % inhibition was -7.3%.

As for `CCOC(=O)c1cnc2c(C)cccc2c1Nc1ccc(C(C)=O)cc1`, the relative % inhibition is -9.17%.

For the compound `c1ccc2c(NCCc3c[nH]c4ccccc34)c3ccccc3nc2c1`, the relative % inhibition came out at 37.7%.

Regarding `O=C(NC1CCN(Cc2ccccc2)CC1)c1cc(-c2cccnc2)nc2ccc(Cl)cc12`, the relative % inhibition is 3.2%.

As for `CCCCCCn1c(=N)n(CC(O)COc2cccc(C)c2)c2ccccc21` (stereo not drawn), the relative % inhibition is 23%.

As to `CN1CCN(c2c3c(c(C#N)c4nc5ccccc5n24)CCC3)CC1`, the relative % inhibition is -35.3%.

Turning to `Fc1ccc2[nH]c3c(NCCCN4CCOCC4)ncnc3c2c1`, the relative % inhibition amounted to 18.8%.

Turning to `CCOc1ccc(-n2cc(-c3ccccc3)c3c(SCc4cc(C)ccc4C)ncnc32)cc1`, the relative % inhibition is -4.24%.

On to `Cc1ccc(S(=O)(=O)c2c(COC(=O)c3cccc(C)c3)c(-c3ccccc3)nn2C)cc1`, for which the relative % inhibition is -3.57%.

Take `CCOC(=O)c1c(C)n(-c2ccc(Cl)cc2)c2ccc(OC(=O)C=Cc3ccccc3)cc12`: the relative % inhibition was 15.8%.

On to `Cc1ccc2c(C)nc(Nc3nc(C)cc(-c4ccccc4)n3)nc2c1`, for which the relative % inhibition came out at 38%.

Take `Cc1sc(NC(=O)c2ccccc2)c(C(c2cccs2)N2CCN(c3ccccc3)CC2)c1C` (stereo not drawn): the relative % inhibition is 17.7%.

Regarding `FC(F)(F)c1cccc(CNC2CCN(CCc3ccccc3)CC2)c1`, the relative % inhibition is -2.89%.

As to `Cc1nc2ccccc2c(O)c1CC=C(Cl)Cl`, the relative % inhibition came to 4.23%.

Turning to `COc1ccc(NC(=O)C2c3ccccc3C(=O)N(CC(C)C)C2c2cccs2)cc1` (stereo not drawn), the relative % inhibition was 52.4%.

In the case of `COc1ccccc1N1CCN(C(CNS(=O)(=O)c2ccc(Cl)cc2)c2cccnc2)CC1` (stereo not drawn), the relative % inhibition was -2.86%.

`CCOc1cc2c(cc1OCC)C(c1cc(Cl)ccc1O)NCC2` (stereo not drawn): the relative % inhibition stood at 13%.

For `CCCCc1c(C)nc2c(OC)cccc2c1O`, the relative % inhibition was found to be 12.7%.

Take `CCOc1ccc(Nc2ccnc3cc(Cl)ccc23)cc1`: the relative % inhibition is -5.49%.

Take `O=C(NCc1ccco1)C1CCN(S(=O)(=O)c2ccc(Cl)cc2)CC1`: the relative % inhibition was found to be 7.81%.

With `Cc1cc(Nc2ccc3ccccc3c2)n2ncnc2n1`, the relative % inhibition is -10.4%.

Take `O=C(Nc1ccc(Cl)cc1)N1CCN(c2ccc3nncn3n2)CC1`: the relative % inhibition was 18%.

Still in this assay, the particulars now being: 5 µM; stage: early (I-III) gametocyte; incubation 72 h.
With `CCOc1cc(Cl)c(C(C)NC(=O)c2cccc(OC)c2)cc1OCC` (stereo not drawn), the relative % inhibition came to 60.9%.

For `COc1ccc(-c2cn3c(C(=O)Nc4ccccc4Cl)c(-c4ccccc4)c4c3n2CCCC4)cc1`, the relative % inhibition was found to be 30.9%.

For `CCOC(=O)c1cnc2ccc(CC)cc2c1O`, the relative % inhibition worked out at 42.6%.

With `Cc1ccc(Cn2c(N3CCC(C(=O)NCc4cccs4)CC3)nc3ccccc32)cc1`, the relative % inhibition is 35.6%.

As for `Cc1cc(Nc2ccc(OCc3ccccc3)cc2)nc2cc(O)ccc12`, the relative % inhibition is 95.1%.

Turning to `FC(F)(F)c1cccc(Nc2nc3ccccc3nc2Nc2cccc(C(F)(F)F)c2)c1`, the relative % inhibition worked out at 102%.

`CC(C)c1ccc(CNCC(O)c2ccccc2)cc1` (stereo not drawn): the relative % inhibition came to 89.6%.

Turning to `COC(=O)c1ccc(C2C3=C(O)CC(c4ccc(F)cc4)CC3=Nc3ccccc3N2C(=O)c2ccccc2)cc1` (stereo not drawn), the relative % inhibition stood at 103%.

In the case of `CCn1nc(-c2ccc(C(=O)OC)cc2)nc2c(=O)n(C)c(=O)nc1-2`, the relative % inhibition worked out at 36.1%.

`CCCCC(O)(c1ccc(Cl)cc1)C(CN1CCOCC1)c1ccc(Cl)cc1` (stereo not drawn): the relative % inhibition is 92.5%.

`COC(=O)c1ccc(Cl)c2c1C1C=CCC1C(c1cccc3ccccc13)N2` (stereo not drawn): the relative % inhibition turned out to be 8.02%.

As for `COc1cccc(NC(=O)[C@H](C(C)C)n2c(=O)[nH]c3ccccc3c2=O)c1`, the relative % inhibition came to 97.8%.

Turning to `CCc1ccc(Nc2cc(C)c3ccc(O)cc3n2)cc1`, the relative % inhibition turned out to be 99.6%.

Consider `O=C(Nc1ccc(F)c(Cl)c1)Nc1ccc(Cl)c(Cl)c1`, for which the relative % inhibition turned out to be 98.2%.

As for `O=C(Nc1cccc(C2=NCCN2)c1)Nc1cccc(C2=NCCN2)c1`, the relative % inhibition was 6.29%.

On to `O=C(Nc1ccccc1O)c1ccc(Oc2cccc(C(=O)Nc3ccccc3O)c2)cc1`, for which the relative % inhibition is 50.6%.

As to `O=C1CC(O)(C(F)(F)C(F)(F)F)Oc2ccccc21` (stereo not drawn), the relative % inhibition came out at 0.745%.

Take `Cc1ccc2nc(C)cc(Nc3cccc(C(F)(F)F)c3)c2c1`: the relative % inhibition is 60.2%.

As for `CCOC(=O)c1cnc2c(C)cccc2c1Nc1ccc(C(C)=O)cc1`, the relative % inhibition was determined as 7.93%.

`c1ccc2c(NCCc3c[nH]c4ccccc34)c3ccccc3nc2c1`: the relative % inhibition came out at 89.1%.

Consider `O=C(NC1CCN(Cc2ccccc2)CC1)c1cc(-c2cccnc2)nc2ccc(Cl)cc12`, for which the relative % inhibition amounted to 46.2%.

For `CCCCCCn1c(=N)n(CC(O)COc2cccc(C)c2)c2ccccc21` (stereo not drawn), the relative % inhibition came out at 52%.

For `CN1CCN(c2c3c(c(C#N)c4nc5ccccc5n24)CCC3)CC1`, the relative % inhibition was -26.5%.

For the compound `Fc1ccc2[nH]c3c(NCCCN4CCOCC4)ncnc3c2c1`, the relative % inhibition was 97.3%.

As to `CCOc1ccc(-n2cc(-c3ccccc3)c3c(SCc4cc(C)ccc4C)ncnc32)cc1`, the relative % inhibition was -7.96%.

Regarding `Cc1ccc(S(=O)(=O)c2c(COC(=O)c3cccc(C)c3)c(-c3ccccc3)nn2C)cc1`, the relative % inhibition worked out at 37.5%.

As for `CCOC(=O)c1c(C)n(-c2ccc(Cl)cc2)c2ccc(OC(=O)C=Cc3ccccc3)cc12`, the relative % inhibition turned out to be 26.8%.

On to `Cc1ccc2c(C)nc(Nc3nc(C)cc(-c4ccccc4)n3)nc2c1`, for which the relative % inhibition turned out to be 88.6%.

`Cc1sc(NC(=O)c2ccccc2)c(C(c2cccs2)N2CCN(c3ccccc3)CC2)c1C` (stereo not drawn): the relative % inhibition stood at 12.8%.

`FC(F)(F)c1cccc(CNC2CCN(CCc3ccccc3)CC2)c1`: the relative % inhibition came out at 82.2%.

As for `Cc1nc2ccccc2c(O)c1CC=C(Cl)Cl`, the relative % inhibition stood at 3.33%.

For the compound `COc1ccc(NC(=O)C2c3ccccc3C(=O)N(CC(C)C)C2c2cccs2)cc1` (stereo not drawn), the relative % inhibition was 102%.

For `COc1ccccc1N1CCN(C(CNS(=O)(=O)c2ccc(Cl)cc2)c2cccnc2)CC1` (stereo not drawn), the relative % inhibition was found to be 41.8%.

As for `CCOc1cc2c(cc1OCC)C(c1cc(Cl)ccc1O)NCC2` (stereo not drawn), the relative % inhibition was determined as 102%.

Regarding `CCCCc1c(C)nc2c(OC)cccc2c1O`, the relative % inhibition was -0.633%.

For the compound `CCOc1ccc(Nc2ccnc3cc(Cl)ccc23)cc1`, the relative % inhibition was -2.53%.

`O=C(NCc1ccco1)C1CCN(S(=O)(=O)c2ccc(Cl)cc2)CC1`: the relative % inhibition is 3.24%.

As to `Cc1cc(Nc2ccc3ccccc3c2)n2ncnc2n1`, the relative % inhibition came out at 3.61%.

`O=C(Nc1ccc(Cl)cc1)N1CCN(c2ccc3nncn3n2)CC1`: the relative % inhibition amounted to 6.7%.

The values above are taken from the supplement of paper PMC3842684.
